Laboratory results as given in ChEMBL document CHEMBL1157539, “Thousands of chemical starting points for antimalarial lead identification” (Nature, 2010).

How the values were obtained:
Format in all cases: functional
Plasmodium falciparum [1] = assay: GSK_TCMDC: Inhibition of Plasmodium falciparum 3D7 in whole red blood cells, using parasite LDH activity as an index of growth. Test compounds present at 2uM
Plasmodium falciparum [2] = assay: GSK_TCMDC: Inhibition of Plasmodium falciparum Dd2 in whole red blood cells, using parasite LDH activity as an index of growth. Test compounds present at 2uM
HepG2 = assay: GSK_TCMDC: Percent inhibition of human HepG2 cell line. Test compounds present at 10uM.

Structure (SMILES)	Inhibition (Plasmodium falciparum [1]) [%]	Inhibition (Plasmodium falciparum [2]) [%]	Inhibition (HepG2) [%]
Cc1cc(N2CCCC2)nc(Nc2ccc(NC(=O)c3ccc(Br)o3)cc2)n1	99	57	17
COc1cc(C(=O)N2CCN(C(C)C)CC2)ccc1CN(C)CCCCN1CCN(c2cccc(Cl)c2Cl)CC1.Cl	100	98	79
O=C(Nc1ccc(C(=O)N2CCN(CCN3CCN(c4cccc(C(F)(F)F)c4)CC3)CC2)cc1)c1cc(Cl)cc(Cl)c1	100	19	23
COc1cccc(-c2ccc3c(-c4cccc(NC(C)=O)c4)cnc(N)c3c2)c1.O=CO	99	83	71
CN(C)c1ccc(C=C2SC(=O)N=C2Nc2ccccc2)cc1	97	96	42
CNCCNCc1ccc(-c2ccc(-c3nc4ccccc4[nH]3)s2)cc1.O=C(O)C(F)(F)F	99	15	11
O=C(N[C@@H](Cc1ccccc1)C(=O)NC1CCCCC1)c1ccc(O)c(-c2ccc(Cl)c(Cl)c2)c1	98	99	0
O=C(NCCc1ccccc1F)c1ccc(N2CCN(c3ccncc3)CC2)cn1.O=C(O)C(F)(F)F	93	18	8
Cl.O=C(NCCCCN1CCC(c2ccc3c(c2OC(=O)c2ccc(NC(=O)c4ccc(Cl)cc4)cc2)CCCC3)CC1)c1ccc(NC(=O)c2ccc(Cl)cc2)cc1	100	99	62
Cn1cncc1-c1cc2c(Nc3ccc(OCc4ccccc4)cc3)ncnc2cn1	99	75	0
CCn1cnc2c(N3CCCS3(=O)=O)cc(C(=O)N[C@@H](Cc3ccccc3)[C@H](O)CNC(C)(C)c3cccc(C(F)(F)F)c3)cc21	99	97	9
CC(C)C[C@@H](/C=N/N1CCOC1=O)NC(=O)[C@H](CC(C)C)NC(=O)c1ccc(OCCN2CCOCC2)cc1	92	87	5
Cl.O=C(Nc1ccc(C(=O)Nc2ccc(C3=NCCN3)cc2)cc1)Nc1ccc(C2=NCCN2)cc1	94	95	0
COc1cc(NC(=O)/C=C/c2ccc(-c3ccccc3)cc2)ccc1OCCN(C(C)C)C(C)C.Cl	94	62	58
O=C(Nc1cccc(CN2CCCN(Cc3ncc[nH]3)CC2)c1)c1cc2ccccc2s1.O=C(O)C(F)(F)F	99	35	22
COc1ccc(CN2CCC2=O)c(OC)c1	98	96	0
OC(CNCc1ccccc1OCc1ccccc1)c1cccc(Cl)c1 (stereo unspecified)	100	100	0
Cc1nnc2c(NC(=O)NC(C)C)cc3cc(-c4ccc(CN5CCCCC5)cc4)ccc3n12	87	8	70
Cc1cccc2nc(-c3ccc(-c4ccc(CN5CCN(CCN6CCOCC6)CC5)cc4)s3)[nH]c12.O=C(O)C(F)(F)F	100	99	41
Cn1nccc1C(=O)NCCNCc1cccc(-c2cccc(-c3nc4cc(C(F)(F)F)ccc4[nH]3)c2)c1.O=C(O)C(F)(F)F	100	99	39
Cl.O=C(C(=O)c1ccc(Nc2ccnc3cc(-c4ccccn4)ccc23)cc1)c1ccccc1	93	34	22
COc1ccc2cc(C(c3nnnn3CC3CCCO3)N3CCc4ccccc43)c(=O)[nH]c2c1 (stereo unspecified)	94	3	0
COc1cccc(C(=O)N2CCN(Cc3cccc(NC(=O)c4cccs4)c3)CC2)c1.O=C(O)C(F)(F)F	95	95	6
O=C(/C=C/c1ccc(Cl)c(Cl)c1)NCCCCCN1CCCC(C(=O)Nc2ccc(Cl)c(Cl)c2)C1 (stereo unspecified)	100	11	53
N#CCCN1CCN(Cc2cccc(-c3ccc(-c4nc5ccccc5[nH]4)s3)c2)CC1.O=C(O)C(F)(F)F	96	8	48
CC(C)N1CCC(Oc2ccc(CN3CCN(C(c4ccccc4)c4ccc(Cl)cc4)CC3)cc2)CC1.Cl (stereo unspecified)	97	46	44
Cn1cccc1C(=O)C(=O)Nc1ccc(-c2ccc(-c3nc4cc(F)ccc4[nH]3)cc2)cc1	92	33	44
